Assay results taken from PubChem BioAssay AID651768 (National Center for Advancing Translational Sciences (NCATS), 2012).
The campaign covered roughly 360,000 compounds. About 1,700 (0.47%) were called active. Not shown: some 2% with an inconclusive outcome. The call rests on the fitted dose curve; in most records, active means well fitted inhibition curve with a large enough effect; inconclusive means small, poorly fitted or top-dose-only effect; inactive means no such curve, though single readings can be large or run the other way. The list comes from a sample in which actives are over-represented; it also holds similar structures and randomly drawn compounds.

biological target: Bifunctional 3'-5' exonuclease/ATP-dependent helicase WRN (Homo sapiens) (UniProt Q14191); test: qHTS for Inhibitors of WRN Helicase; details: WRN helicase unwinding, fluorescent forked duplex, kinetic; series mostly up to 114 µM; further: nearly all actives have a fitted effect of over 55% in size
Sequence (Q14191 whole entry, looked up): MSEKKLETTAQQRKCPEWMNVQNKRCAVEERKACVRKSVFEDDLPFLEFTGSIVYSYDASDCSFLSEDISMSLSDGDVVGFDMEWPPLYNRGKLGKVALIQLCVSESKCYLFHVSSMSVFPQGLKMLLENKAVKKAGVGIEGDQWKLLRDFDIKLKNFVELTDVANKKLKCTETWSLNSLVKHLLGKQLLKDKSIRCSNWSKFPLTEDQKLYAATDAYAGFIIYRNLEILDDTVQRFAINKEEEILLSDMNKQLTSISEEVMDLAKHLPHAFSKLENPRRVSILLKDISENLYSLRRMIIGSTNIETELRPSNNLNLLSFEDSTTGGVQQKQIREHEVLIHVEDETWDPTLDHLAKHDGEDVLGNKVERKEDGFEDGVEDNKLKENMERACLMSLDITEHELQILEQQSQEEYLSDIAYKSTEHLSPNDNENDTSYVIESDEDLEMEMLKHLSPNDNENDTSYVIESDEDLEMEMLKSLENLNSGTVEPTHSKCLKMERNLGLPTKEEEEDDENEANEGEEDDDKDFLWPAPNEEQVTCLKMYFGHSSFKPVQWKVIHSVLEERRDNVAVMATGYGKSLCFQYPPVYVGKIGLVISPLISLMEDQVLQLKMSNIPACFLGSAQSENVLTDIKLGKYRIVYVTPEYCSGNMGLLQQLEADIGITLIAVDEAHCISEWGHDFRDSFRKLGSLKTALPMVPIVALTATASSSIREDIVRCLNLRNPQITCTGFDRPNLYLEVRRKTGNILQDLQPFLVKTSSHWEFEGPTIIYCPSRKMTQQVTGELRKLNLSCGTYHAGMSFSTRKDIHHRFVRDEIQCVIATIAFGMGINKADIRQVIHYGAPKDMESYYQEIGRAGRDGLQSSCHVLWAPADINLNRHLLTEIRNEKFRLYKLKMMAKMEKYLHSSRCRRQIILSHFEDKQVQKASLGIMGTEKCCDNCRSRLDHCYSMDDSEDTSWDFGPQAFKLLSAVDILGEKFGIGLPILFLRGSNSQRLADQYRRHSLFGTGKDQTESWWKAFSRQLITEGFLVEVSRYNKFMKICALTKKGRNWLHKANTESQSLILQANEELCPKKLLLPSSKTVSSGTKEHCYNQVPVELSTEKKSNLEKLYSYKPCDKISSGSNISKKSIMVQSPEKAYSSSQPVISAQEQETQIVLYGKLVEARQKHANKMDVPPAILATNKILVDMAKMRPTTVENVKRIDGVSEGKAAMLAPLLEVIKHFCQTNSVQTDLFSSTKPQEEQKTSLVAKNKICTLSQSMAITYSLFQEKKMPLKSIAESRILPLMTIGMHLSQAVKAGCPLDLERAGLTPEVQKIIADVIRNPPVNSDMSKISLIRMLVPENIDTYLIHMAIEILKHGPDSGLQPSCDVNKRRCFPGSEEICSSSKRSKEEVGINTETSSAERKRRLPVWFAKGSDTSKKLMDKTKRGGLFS
Source text: Inhibition of DNA repair is proposed as a strategy for combating cancer. Synthetic lethality is an approach that exploits preexisting DNA repair deficiencies in certain tumors to develop inhibitors of DNA repair pathways that compensate for the tumor-associated DNA repair deficiency. Because helicases play critical roles in the DNA damage response and in DNA repair, particularly in actively dividing and replicating cells, characterization of synthetic lethal relationships of DNA helicases may be of value in developing improved anticancer treatment strategies; moreover, small molecules that specifically target a given DNA helicase may be useful for understanding its role in cellular nucleic acid metabolism. The goal of this project is to identify small molecule, non-covalent chemical inhibitors of the Werner syndrome (WS) helicase (WRN), which plays an important role in cell proliferation, the replication stress response, and DNA repair. […] The WRN gene product that is defective in the chromosomal instability disorder has DNA helicase and exonuclease activities and interacts with a number of nuclear proteins to maintain genomic stability. We will employ an optimized high-throughput screening assay that utilizes a fluorescence intensity modulation scheme with a fluorophore and quencher positioned near one another within a duplex deoxyoligonucleotide that contains a single forked structure. After a high-throughput screen of the ~350,000-member Molecular Libraries Small Molecule Repository (MLSMR) collection, followed by data analysis and hit selection, a panel of confirmatory, as well as secondary and ternary, assays will be employed to identify high-confidence WRN inhibitors. Structure-activity relationships will be investigated for the top candidate inhibitor series through medchem expansion. These are the results of the primary screening campaign against the MLSMR. NIH Chemical Genomics Center [NCGC] NIH Molecular Libraries Probe Centers Network [MLPCN] MLPCN Grant: MH096530 Assay Submitter (PI): Robert Brosh, National Institute of Aging
Three muL of reagents (buffer in columns 3 and 4 as negative controls; WRN at 20 nM final concentration in columns 1 and 2 as positive controls; columns 5-48 as test reactions) will be dispensed into a 1536-well Greiner black plate via solenoid-valve based nanoliter dispensers. Compounds (23 nL each in columns 5-48) and control (23 nL each in column 2 as dose-response) will be transferred via a Kalypsys pintool equipped with a 1536-pin array. Plates will be incubated for 15 min at room temperature, and then 1 µL of substrate (100 nM forked duplex oligonucleotide and 2 mM ATP final concentrations) will be added to start reaction, and plate will be transferred into a ViewLux high-throughput CCD imager where reaction progress is measured in kinetic mode using standard red-fluorescence optics (excitation filter 525 nm, emission filter 598 nm).
On the % scale 0 is the no-effect control and ±100 the full control effect; potency means the concentration at half of the fitted maximal effect.

Potency, active:
COc1ccc(C(C[N+](=O)[O-])n2nc(C)cc2C)cc1 (stereo not drawn) 39.8 µM
c1ccc(CSc2nnc(-c3ccco3)c(-c3ccco3)n2)cc1 28.2 µM
O=c1[nH]c2ccccc2n2c(-c3ccccc3)nnc12 20 µM
Cc1ccc(/C=C(\C#N)C(=O)Nc2cccc3ncccc23)o1 20 µM
O=C(/C=C/Sc1ncn[nH]1)c1ccc(Cl)cc1 35.5 µM
O=C(CSC(=S)N1CCOCC1)c1cc(Br)cc(Br)c1O 56.2 µM
C#CCOCCOCCOCCNc1nc(N2CCN(C(=O)CCCCCCCCCCNC(=O)[C@H]([C@@H](C)CC)n3cc(CCCCN=C(N)N)nn3)CC2)nc(N2CCN(C(=O)CCCCCCCCCCNC(=O)[C@H](CO)n3cc(CCCSC)nn3)CC2)n1 25.1 µM
CCc1ccc2nc3sc(C(=O)Nc4nnc(CC)s4)c(N)c3cc2c1 22.4 µM
C=CS(=O)c1sc(Cl)c(N2CCOCC2)c1[N+](=O)[O-] (stereo not drawn) 31.6 µM
CCCCCCc1cc2cc(-c3nnc(-c4ccccc4)o3)c(=O)oc2cc1O 56.2 µM
C[N+](C)(CCCCCC[N+](C)(C)CCCN1C(=O)c2cccc3cccc(c23)C1=O)CCCN1C(=O)c2cccc3cccc(c23)C1=O 44.7 µM
O=C(O)C(c1ccccc1)N1C(=O)/C(=C\c2ccc(-c3cccc(Cl)c3)o2)SC1=S (stereo not drawn) 44.7 µM
C#CCOCCOCCOCCNc1nc(N2CCN(C(=O)CCCCCCCCCCNC(=O)[C@H](CCCCN)n3cc(C)nn3)CC2)nc(N2CCN(C(=O)CCCCCCCCCCNC(=O)[C@H](CO)n3cc(CCCSC)nn3)CC2)n1 50.1 µM
O=C(N/N=C/c1ccco1)c1ccc(C(=O)N/N=C/c2ccco2)o1 39.8 µM
CC(C)c1ccc2c(c1)c(SC(C)(C)C)c(CC(C)(C)C(=O)O)n2Cc1ccc(Cl)cc1 50.1 µM
COC(=O)c1ccc(COc2ccc(/C=C/C(=O)c3ccc(OC)c(CSCC(=O)O)c3)cc2OC)cc1 44.7 µM
O=C1CSC(=S)N1/N=C/c1ccc(O)c([N+](=O)[O-])c1 79.4 µM
FC(F)(F)C1CCCN(c2nsc3ccccc23)C1 (stereo not drawn) 22.4 µM
COc1ccc(Cl)cc1NC(=O)CCS(=O)(=O)c1ccc(Br)cc1 44.7 µM
COC(=O)CCCCC1=CCC2C(=O)C=C(O)C2C1 (stereo not drawn) 50.1 µM

Potency, inactive:
CN1CCN(c2ccc(NC(=O)c3cc(Cl)c4c(c3)OCCO4)cc2)CC1
CN(C)c1ccc(C(CNC(=O)c2ccc(F)cc2)c2c[nH]c3ccccc23)cc1 (stereo not drawn)
Nn1c(SCC(=O)Nc2nccs2)nnc1-c1ccco1
Cc1cc(=O)oc2cc(OC(C)C(=O)NCCc3ccc(S(N)(=O)=O)cc3)ccc12 (stereo not drawn)
CCC1OC(C2CC2)CC2=C1C(=O)OC(C)(C)O2 (stereo not drawn)
O=C(COc1ccccc1Cl)Nn1cnnc1
CC(C(=O)NC1CCS(=O)(=O)C1)N1C(=O)/C(=C/c2ccc(Cl)cc2)SC1=S (stereo not drawn)
COCCNC(=O)CSc1nc(N)c(NC(=O)c2ccco2)c(=O)[nH]1
COCCN(Cc1cc2cc3c(cc2nc1Cl)OCO3)C(=O)c1cccc(C)c1
O=C(CCCN1C(=O)c2cccc3cccc(c23)C1=O)N1CCN(Cc2ccc3c(c2)OCO3)CC1
COc1c(Br)cc2c(C)c(C(=O)N3CCOCC3)oc2c1Br
Cc1cc(C)nc(S/C=C/C(=O)c2ccccc2)n1
O=C(COC(=O)CCCN1C(=O)c2cccc3cccc(c23)C1=O)NC1CCS(=O)(=O)C1 (stereo not drawn)
Cc1nnc(SCC(=O)Nc2ncc3c(n2)CC(C)(C)CC3=O)s1
O=S(=O)(NC1CC1)c1ccc(Cl)cc1
CC(C)CCN1C(=O)c2ccc(C(=O)Nc3cccc(S(N)(=O)=O)c3)cc2C1=O
COC(=O)C[C@H]1C=C[C@H](NC(=O)c2ccc(F)cc2)[C@@H](CO)O1
Cn1cnnc1SCC(=O)Nc1ccc(N2CCOCC2)cc1
C=CCN(N=Nc1cccc([N+](=O)[O-])c1)c1cccc([N+](=O)[O-])c1
C[C@H](NC(=O)c1nc[nH]c1C(=O)N[C@@H](C)C(=O)OC(C)(C)C)C(=O)OC(C)(C)C
COc1ccc(OC(C)C(=O)Nc2cccnc2)cc1 (stereo not drawn)
COC(=O)[C@@]12C[C@@H](CC(=O)NCc3cccc(C(F)(F)F)c3)C(=O)N(Cc3ccco3)C1=CCC(C)(C)C2
CCCCCNC(=O)C1C(=O)Nc2ccccc2C(=O)N1C(C)(C)C (stereo not drawn)
O=C(N/N=C/c1ccco1)c1ccc(NC(=O)C2CC2)cc1
O=C(c1cc(C2CCCCN2S(=O)(=O)c2ccccc2)on1)N1CCOCC1 (stereo not drawn)
CC1CN(/C=C/C(=O)C(F)(F)F)CC(C)O1 (stereo not drawn)
CCN(CC)C(=O)C1=C(C)N(Cc2ccc(OC)cc2)C(=O)C(CC(=O)NCc2ccco2)C1 (stereo not drawn)
CC(=O)Nc1cccc(-c2cc3nc(NCc4cccnc4)n(C)c(=O)c3s2)c1
CCN(CC)S(=O)(=O)c1cccc(-c2n[nH]c(=S)n2/N=C/c2ccc(C(=O)OC)cc2)c1
CCCCn1c(N)c(N(CCOC)C(=O)c2sc3ccccc3c2Cl)c(=O)[nH]c1=O
N#CCSc1ccccc1NC(=O)CN1C(=O)NC(CCc2ccccc2)C1=O (stereo not drawn)
O=C(Nc1ccccc1C(=O)NCCCn1ccnc1)c1ccc(Cl)cc1Cl
Cc1ccc(CCNC(=O)CN2C(=O)CSc3ccc(S(=O)(=O)N4CCOCC4)cc32)cc1
CC(=O)CSc1nc(CCc2ccccc2)c(C#N)c(=O)[nH]1
CC(=O)Nc1nc(N(C)C)nc(N(C)C)n1
COc1ccc(CN2CCC(C)(Oc3cccc(F)c3)C2)c2ccccc12 (stereo not drawn)
Cc1cc(C)c(S(=O)(=O)N2C=CC(C(F)(F)F)=NCC2)c(C)c1
COc1cccc(-c2nnc(NC(=O)c3ccc(S(=O)(=O)N(CC(C)C)CC(C)C)cc3)o2)c1
Cc1cccc(C)c1NC(=O)C(c1cccc2ccccc12)n1c(=O)c(-c2ccco2)nc2ccccc21 (stereo not drawn)
COc1cc(/C=N/NC(=O)c2cccnc2)ccc1OC(=O)c1cccc(Br)c1
COc1ccc(NC(=O)COc2ccc(C(=O)OCC(=O)N(C)C3CCS(=O)(=O)C3)cc2OC)cc1 (stereo not drawn)
CCOC(=O)c1sc2nc(CSCC(=O)OCc3ccc(C(=O)OC)o3)[nH]c(=O)c2c1C
O=C(c1ncn2c1c(=O)[nH]c1ccccc12)N1CCc2ccccc2C1
C=CCN1CCN(c2ccncc2S(=O)(=O)N2CCN(C)CC2)CC1
O=C(Cn1nnc2ccccc2c1=O)NCc1ccc(Cl)cc1
O=C(NCCCn1ccnc1)C(=O)c1cn(CC(=O)N2CCCCCC2)c2ccccc12
CCCCOCCCNC(=O)C[C@@H]1C[C@@]2(C(=O)OCC)CCCC=C2N(CCC2=CCCCC2)C1=O
OC(c1ccccc1)(c1ccccc1)C1CCN(CCCOc2ccccc2)CC1
CC1CCCN(C(=O)c2ccc3c(c2)C(=O)N(CCC2=CCCCC2)C3=O)C1 (stereo not drawn)
Cc1cccc(C(=O)NNC(=O)CSc2nnc(C(C)C)n2C)c1
O=c1/c(=C/c2ccc(CNS(=O)(=O)c3ccccc3)o2)sc2n1CCN=2
O=C(NCc1nnc(SCC(=O)N2CCCc3ccccc32)o1)c1ccccc1F
CN(Cc1c(F)cccc1Cl)S(=O)(=O)c1cccs1
O=C1Nc2ccccc2NC(c2ccc3c(c2)OCO3)=C1N(Cc1ccc(F)cc1)C(=O)c1ccco1
CN(C)c1nc(NN)nc(Nc2ccc(F)cc2)n1
c1ccc(Cc2c(-c3ccco3)nc3c4ccccc4ccn23)cc1
O=C1Nc2ccccc2-n2nnnc2C1N1CCN(c2cccc(C(F)(F)F)n2)CC1 (stereo not drawn)
Cc1ccccc1-c1nc(NC(C)C)nc2cc(-c3ccccc3)sc12
O=C(CC[C@H]1O[C@@H](n2ccc(=O)[nH]c2=O)[C@H](O)[C@@H]1O)N[C@H](Cc1ccccc1)C(=O)NCCCN1CCCC1=O
COC(=O)CN1C(=O)N/C(=C/c2ccc(OC)c(C)c2OC)C1=O
COC(=O)C1=C(C(=O)OC)[C@@H]2N(C)c3ccccc3[C@@]23C[C@@H](C(=O)OC)N(C(=O)c2ccco2)C3=N1
C/C=C(/C)C(=O)Nc1cccc(C2=NOC3(C2)C[C@@H](C(N)=O)N(C(=O)C2(C)CC2)C3)c1 (stereo partly drawn)
COc1ccc([C@H]2CC(=O)C[C@@H](CCn3cc(CC4CCCC4)nn3)O2)cc1
COc1ccc(Br)c(Cn2c(C)c(C(=O)NCc3cccs3)sc2=O)c1
CCN(C(=O)COC(=O)/C=C/c1nc2ccccc2s1)C1CCS(=O)(=O)C1 (stereo not drawn)
C/C(CC(O)(/C=N/O)c1ccccc1)=N\O (stereo not drawn)
O=C(NNc1c2ccccc2nc2ccccc12)c1cc2ccccc2cc1O
NC(=O)CSC1=Nc2ccccc2C2=NC(CCC(=O)NCc3ccc(F)cc3)C(=O)N12 (stereo not drawn)
CCC1(c2ccccc2)NC(=O)N(CC(=O)c2ccc3c(c2)OCO3)C1=O (stereo not drawn)
COc1ccc(C(CNC(=O)COc2ccc([N+](=O)[O-])cc2)N2CCCCC2)cc1 (stereo not drawn)
COc1ccc(S(=O)(=O)N2CCN(CC(=O)N3c4ccccc4CC3C)CC2)cc1OC (stereo not drawn)
O=C(COC(=O)c1cnccn1)Nc1ccc(Cl)cc1C(F)(F)F
CCOP1(=O)C=C(C(C)(C)C)OC1c1ccc(F)cc1 (stereo not drawn)
Cc1ccccc1N/C(SCc1ccc(Cl)cc1)=C(/C#N)C(N)=O
O=C(Nc1ccccc1Cl)c1ccccc1S(=O)(=O)c1ccccc1[N+](=O)[O-]

Activity change, negative = inhibition, inactive:
O=C(CN1C(=O)c2cccc3cccc1c23)Nc1ccccc1 -0.0297% [at 11.6 µM]
COc1ccc(/C=C2/C(=O)N(c3ccccc3)N=C2C)c(OC)c1 -30.6% [at 11.6 µM]
O=C(CCS(=O)(=O)c1ccc(Br)cc1)NCCc1ccc(Cl)cc1 -8.96% [at 11.6 µM]
